Results filed as inconclusive are left out. A call without a number means that no potency is given here. Active and inactive are the calls of the source. Calls come from the whole dose curve; as a rule, active = well fitted curve in the direction sought with a large enough effect in the repeat runs; inconclusive = weak or mixed curves; inactive = no such curve, though single readings can be large; an effect the other way counts as inactive or inconclusive.
experiment: qHTS RealTime-Glo MT Cell Viability Assay in HepG2 cells - 24 hour (AID 1224867); details: RealTime-Glo luminescence; series mostly up to 76.8 µM
Method in brief: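 Real-time, nonlytic viability: 600 HepG2 cells/well mixed with NanoLuc enzyme plus prosubstrate; 5 h settle, compound (DMSO) added by pintool; luminescence monitored over 40 h at 37 C.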
Note: nearly all actives have a fitted effect of over 50% in size.

Q: With `CC1(C)OC[C@@H](COC(=O)CCc2ccc(OC[C@@H](O)CNCCNC(=O)N3CCOCC3)cc2)O1` as the compound, how does the outcome read?
A: The outcome was “inactive”.

Q: For `CN(C)CCN(C)CCN(C)C`, which outcome is on record?
A: Its outcome is “inactive”.

Q: For `CN(C)C(=O)Oc1cccc([N+](C)(C)C)c1`, which outcome is on record?
A: The outcome was “inactive”.

Q: With `CC1CCC(CO)CC1` (configuration not stated) as the compound, how does the outcome read?
A: Its outcome is “inactive”.

Q: With `CC(C)CC(C)(N)C#N` (configuration not stated) as the compound, how does the outcome read?
A: The outcome was “inactive”.

Q: For `c1coc(CNc2ncnc3nc[nH]c23)c1`, which outcome is on record?
A: The outcome was “inactive”.

Q: For `C1CCC2(CCCCO2)OC1`, which outcome is on record?
A: Its outcome is “inactive”.

Q: With `COCCOC[C@H](CC1(C(=O)NC2CCC(C(=O)O)CC2)CCCC1)C(=O)Oc1ccc2c(c1)CCC2` (some centres not stated) as the compound, how does the outcome read?
A: The outcome was “inactive”.

Q: For `CCC1C(=O)OCC1Cc1cncn1C` (configuration not stated), which outcome is on record?
A: Its outcome is “inactive”.

Q: For `CN(C)CCCCCCN(C)C`, which outcome is on record?
A: The outcome was “inactive”.

Q: With `CCCO[Si](OCCC)(OCCC)OCCC` as the compound, how does the outcome read?
A: Its outcome is “inactive”.

Q: With `COc1ccccc1OCC1CNC(=O)O1` (configuration not stated) as the compound, how does the outcome read?
A: The outcome was “inactive”.

Q: For `O=C(O)CNC(=O)c1ccccc1`, which outcome is on record?
A: Its outcome is “inactive”.

Q: For `[O-][n+]1cccc(CO)c1`, which outcome is on record?
A: Its outcome is “inactive”.

Q: With `CC(C)C1CCC(O)CC1` (configuration not stated) as the compound, how does the outcome read?
A: The outcome was “inactive”.

Q: For `CCOC(=O)c1ccccc1`, which outcome is on record?
A: The outcome was “inactive”.

Q: Which outcome does the source give for `O=C1c2ccccc2C(=O)c2cc(O)ccc21` here?
A: The outcome was “inactive”.

Q: For `CCOc1ccccc1OCC`, which outcome is on record?
A: The outcome was “inactive”.

Q: With `CCCCOCCOC(=O)COc1cc(Cl)c(Cl)cc1Cl` as the compound, how does the outcome read?
A: The outcome was “inactive”.

Q: With `CC(C)COC(=O)c1ccc(N)cc1` as the compound, how does the outcome read?
A: Its outcome is “inactive”.

Q: With `COc1cc(C(=O)NCc2ccc(OCCN(C)C)cc2)cc(OC)c1OC` as the compound, how does the outcome read?
A: Its outcome is “inactive”.

Q: With `NCCCC[C@H](N[C@@H](CCc1ccccc1)C(=O)O)C(=O)N1CCC[C@H]1C(=O)O` as the compound, how does the outcome read?
A: The outcome was “inactive”.

Q: With `Cc1coc2ccccc2c1=O` as the compound, how does the outcome read?
A: Its outcome is “inactive”.

Q: With `CCCCCCCCCC[N+](C)(C)[O-]` as the compound, how does the outcome read?
A: Its outcome is “inactive”.

Q: Which outcome does the source give for `O=C(c1ccccc1O)c1ccccc1O` here?
A: The outcome was “inactive”.

Q: For `NC(=O)Cc1cccc2ccccc12`, which outcome is on record?
A: Its outcome is “inactive”.

Q: With `C=C(C)C(=O)OCCOCCOCCOCCOC(=O)C(=C)C` as the compound, how does the outcome read?
A: Its outcome is “inactive”.

Q: With `CC12CCC(C(=O)C1=O)C2(C)C` (configuration not stated) as the compound, how does the outcome read?
A: The outcome was “inactive”.

Q: Which outcome does the source give for `CCCC[N+](C)(CCCC)CCCC` here?
A: The outcome was “inactive”.

Q: With `CCOc1c(N2CCOCC2)cnn(C)c1=O` as the compound, how does the outcome read?
A: Its outcome is “inactive”.

experiment: qHTS RealTime-Glo MT Cell Viability Assay in HEK293 cells - 32 hour (AID 1224868); details: RealTime-Glo luminescence; series mostly up to 76.8 µM; note: potency is the fitted concentration of half-maximal effect
Method in brief: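 Cells + reagent dispensed (600 cells/well, HEK293) → 5 h at 37 C/5% CO2 → 23 nL compound in DMSO pinned → 40 h at 37 C → luminescence read at 0, 8, 16, 24, 32, 40 h.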

Q: With `CN(C)CCN(C)CCN(C)C` as the compound, how does the Potency read?
A: Its Potency is “inactive”.

Q: For `CC(C)CC(C)(N)C#N` (configuration not stated), which Potency is on record?
A: The Potency was “inactive”.

Q: Which Potency does the source give for `c1coc(CNc2ncnc3nc[nH]c23)c1` here?
A: Its Potency is “inactive”.

Q: Which Potency does the source give for `C1CCC2(CCCCO2)OC1` here?
A: Its Potency is “inactive”.

Q: Which Potency does the source give for `COCCOC[C@H](CC1(C(=O)NC2CCC(C(=O)O)CC2)CCCC1)C(=O)Oc1ccc2c(c1)CCC2` (some centres not stated) here?
A: Its Potency is “inactive”.

Q: Which Potency does the source give for `CCC1C(=O)OCC1Cc1cncn1C` (configuration not stated) here?
A: The Potency was “inactive”.

Q: For `CN(C)CCCCCCN(C)C`, which Potency is on record?
A: Its Potency is “inactive”.

Q: For `CCCn1cc[n+](C)c1C`, which Potency is on record?
A: The Potency was “inactive”.

Q: Which Potency does the source give for `CCCO[Si](OCCC)(OCCC)OCCC` here?
A: The Potency was “inactive”.

Q: With `NC(=O)NC1N=C([O][Al])NC1=O` (configuration not stated) as the compound, how does the Potency read?
A: Its Potency is “inactive”.

Q: With `COc1ccccc1OCC1CNC(=O)O1` (configuration not stated) as the compound, how does the Potency read?
A: Its Potency is “inactive”.

Q: For `O=C(O)CNC(=O)c1ccccc1`, which Potency is on record?
A: The Potency was “inactive”.

Q: For `[O-][n+]1cccc(CO)c1`, which Potency is on record?
A: Its Potency is “inactive”.

Q: Which Potency does the source give for `CC(C)C1CCC(O)CC1` (configuration not stated) here?
A: Its Potency is “inactive”.

Q: With `CCOC(=O)c1ccccc1` as the compound, how does the Potency read?
A: The Potency was “inactive”.

Q: Which Potency does the source give for `COc1cc2c(cc1OC)-c1cc3ccc(OC)c(OC)c3c[n+]1CC2` here?
A: Its Potency is 49.4 µM (active).

Q: With `CCOc1ccccc1OCC` as the compound, how does the Potency read?
A: The Potency was “inactive”.

Q: With `CCCCOCCOC(=O)COc1cc(Cl)c(Cl)cc1Cl` as the compound, how does the Potency read?
A: The Potency was “inactive”.

Q: For `CC(C)COC(=O)c1ccc(N)cc1`, which Potency is on record?
A: Its Potency is “inactive”.

Q: With `COc1cc(C(=O)NCc2ccc(OCCN(C)C)cc2)cc(OC)c1OC` as the compound, how does the Potency read?
A: The Potency was “inactive”.

Q: Which Potency does the source give for `Cc1ccnc(NS(=O)(=O)c2ccc(N)cc2)n1` here?
A: The Potency was “inactive”.

Q: For `COC(=O)C1=C(C)NC(C)=C(C(=O)OC(C)C)C1c1cccc2nonc12` (configuration not stated), which Potency is on record?
A: The Potency was 19 µM (active).

Q: Which Potency does the source give for `NCCCC[C@H](N[C@@H](CCc1ccccc1)C(=O)O)C(=O)N1CCC[C@H]1C(=O)O` here?
A: The Potency was “inactive”.

Q: For `CCCCCCCCCC[N+](C)(C)[O-]`, which Potency is on record?
A: The Potency was “inactive”.

Q: For `CC12CCC(C(=O)C1=O)C2(C)C` (configuration not stated), which Potency is on record?
A: Its Potency is “inactive”.

Q: With `CCCC[N+](C)(CCCC)CCCC` as the compound, how does the Potency read?
A: Its Potency is “inactive”.

Q: For `CCOc1c(N2CCOCC2)cnn(C)c1=O`, which Potency is on record?
A: Its Potency is “inactive”.
